PBM binding z-score data for eight sequences are collected here from the supplement of paper PMC6555819.

Common to all, as to assay: PBM binding z-score (relative to random genomic background probes); higher = stronger binding; sequences stand for … in GC…GCGATTGACAGCGTAGAATGAAGG
Test [1] relates to FXR:RXRa (NR concentration 270 nM, RXRa partner concentration 90 nM). A digest of the protocol:
(§1)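 Regression normalization was applied to scanned fluorescence from custom Agilent 4×180K protein-binding microarrays. Before scanning, arrays were incubated 1 h with ligand-free nuclear receptor dimers, and binding was detected with antibodies against each partner (one per run). Binding z-scores use the random background probes as reference.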

Test [2] concerns LXRa:RXRa (NR concentration 270 nM, RXRa partner concentration 90 nM). The procedure, abridged:
as §1

In test [3] the test system is LXRa homodimer (NR concentration 270 nM). The procedure, abridged: as §1
In test [4] the test system is LXRb:RXRa (NR concentration 270 nM, RXRa partner concentration 90 nM). A digest of the protocol: as §1
Test [5] has as its system PPARg:RXRa (NR concentration 180 nM, RXRa partner concentration 90 nM). The procedure, abridged: as §1
For test [6], the system named is PPARg:RXRa 270nM:90nM, anti-RXR (NR concentration 270 nM, RXRa partner concentration 90 nM). A digest of the protocol:
as §1

In test [7] the test system is PPARg:RXRa 30nM:10nM, anti-RXR (NR concentration 30 nM, RXRa partner concentration 10 nM). A digest of the protocol: as §1
The subject of test [8] is PPARg:RXRa 90nM:30nM, anti-RXR (NR concentration 90 nM, RXRa partner concentration 30 nM). A digest of the protocol: as §1
Test [9] concerns PPARg:RXRa DBDmut IVT, anti-RXR (DBD mutation: RXRa K156A/R161A, NR concentration 270 nM, RXRa partner concentration 90 nM). The procedure, abridged: as §1
Test [10] deals with PPARg:RXRa IVT, anti-PPARg (NR concentration 270 nM, RXRa partner concentration 90 nM). The procedure, abridged: as §1
The subject of test [11] is PPARg homodimer (NR concentration 180 nM). The procedure, abridged:
as §1

Test [12] concerns PXR:RXRa (NR concentration 270 nM, RXRa partner concentration 90 nM). A digest of the protocol: as §1
For test [13], the system named is PXR homodimer (NR concentration 270 nM). A digest of the protocol: as §1
Test [14] concerns RARa:RXR (NR concentration 270 nM, RXRa partner concentration 90 nM). A digest of the protocol: as §1
In test [15] the test system is RARa homodimer (NR concentration 270 nM). The procedure, abridged:
as §1

The test system of test [16] is RARb:RXRa (NR concentration 270 nM, RXRa partner concentration 90 nM). A digest of the protocol:
as §1

Test [17] concerns LXRb homodimer (NR concentration 270 nM). A digest of the protocol:
as §1

The subject of test [18] is PPARa:RXRa (NR concentration 270 nM, RXRa partner concentration 90 nM). A digest of the protocol:
as §1

Test [19] relates to PPARg DBDmut:RXRa IVT, anti-PPARg (DBD mutation: PPARg1 K132A/R137A, NR concentration 270 nM, RXRa partner concentration 90 nM). A digest of the protocol: as §1
Test [20] relates to PPARg DBDmut IVT, anti-PPARg (DBD mutation: PPARg1 K132A/R137A, NR concentration 270 nM). The procedure, abridged: as §1

As to TCGAGTAGGTTACGGGGGCGTTCAGGGATGAAGA, the PBM binding z-score in test [1] was determined as 1.63; in test [2], 2.21; in test [3], 0.585; in test [4], 4.83; in test [5] it was 4.72; in test [6], 4.75. Further, the PBM binding z-score in [7] was 2.93; in [8] it was 3.91; in test [9], 4.48; in test [10], 5.35; in test [11] it was 2.99; in test [12], 2.69. Further, the PBM binding z-score was determined as 1.81 in test [13], 2.9 in [14], 0.56 in test [15] and 2.23 in test [16].

For the sequence AGAATGAGGTTAGCAAAGATCAGGGAAACGCTTG, the PBM binding z-score in [1] was 0.688; in test [2], 1.07; in [3], -0.0125; in [17], -0.163; in test [18], 1.79; in test [5], 1.02. The PBM binding z-score was found to be 0.909 in test [6]; 0.0816 in test [7]; 0.6 in test [8]; 2.18 in test [9]; 1.55 in test [10]; 0.688 in test [19]. The PBM binding z-score was 0.613 in [20]; -0.323 in test [11]; 0.442 in test [12]; -0.147 in [13]; 0.623 in test [14]; 0.53 in test [15]. Also, in test [16], the PBM binding z-score is 1.46.

As to TATACAGGATCAAAGGCCAGAGTACGAATGTCGA, the PBM binding z-score was 0.361 in test [1]; 0.271 in [2]; -0.0452 in test [3]; 0.483 in test [17]; 1.33 in test [18]; 2.37 in [5]. Also, the PBM binding z-score in [6] came out at 3.11; in test [7], 1.85; in test [8] it was 2.92; in test [9] it was 0.256; in test [10], 1.03; in [19], 0.156. Moreover, the PBM binding z-score in test [20] turned out to be 0.991; in [11], 1.27; in test [12] it was 0.0724; in test [13], 0.338; in test [14], 0.0923; in test [15], 0.389. The PBM binding z-score in [16] came out at 0.997.

With ATCGAAAGGTCGAGTTGAGTATAGAGAAAGGGAA, the PBM binding z-score in test [1] was determined as 4.54; in test [2] it was 3.84; in [3], 0.29; in [17], 1.04; in [18], 4.32; in test [5] it was 2.44. The PBM binding z-score was 2.9 in test [6]; 0.961 in test [7]; 2.07 in test [8]; -0.0281 in [9]; 1.21 in test [10]; 0.792 in test [19]. Also, the PBM binding z-score in test [20] turned out to be 0.196; in [11], 1.65; in test [12] it was 2.74; in test [13], 0.316; in [14], 3.29; in test [15] it was 0.834. In test [16], the PBM binding z-score was 3.88.

In the case of TCGAGTAGCTTACGGGGGCATTCAGGGATGAAGA, the PBM binding z-score in [1] was found to be 1.64; in [2], 1.5; in test [3], 0.141; in test [4], 3.47; in [18], 2.12; in [6], 2.1. Also, the PBM binding z-score in [7] stood at 2.18; in [8], 2.37; in test [9], 1.25; in [10] it was 2.26; in test [11], 0.346; in test [12] it was 2.21. The PBM binding z-score was 1.09 in test [13], 1.47 in [14], -0.926 in test [15] and 0.94 in [16].

In the case of TAGCCTAGGTCATGCGGGTCAGTATAGTGTCGGC, the PBM binding z-score was determined as 4.39 in [1]; 3.93 in test [2]; 1.06 in test [3]; 0.0417 in [17]; 4.05 in [18]; 2.77 in test [5]. Moreover, the PBM binding z-score in [6] worked out at 3.43; in test [7], 0.354; in test [8], 2.32; in [9], 2.38; in test [10], 3.65; in test [19] it was 0.284. Further, the PBM binding z-score in [20] was -0.506; in test [11], 1.03; in test [12], 3.67; in test [13] it was 1.56; in test [14] it was 3.45; in test [15], -0.237. Also, the PBM binding z-score in test [16] is 4.05.

For CCTTACGGGTCAAGGTTATACCACGGGTGGTACG, the PBM binding z-score in test [1] is 5.46; in [2], 3.7; in [3], 0.309; in [17], 0.0291; in [18], 4.99; in test [5] it was 4.6. In addition, the PBM binding z-score is 4.47 in [6]; 1.63 in [7]; 3.83 in [8]; 1.19 in test [9]; 3.53 in test [10]; -0.379 in test [19]. The PBM binding z-score is -0.205 in test [20]; 3.33 in test [11]; 3.49 in test [12]; 0.498 in test [13]; 4.11 in test [14]; 1.71 in test [15]. This sequence also returned a PBM binding z-score in test [16] of 4.21.

As to CACACTAGGTCAAAGGTCAAAGTCGAGCCAACCA, the PBM binding z-score in test [1] came to 8.41; in test [2], 7.68; in [3], 6.65; in [17], 3.73; in test [18], 7.75; in test [5], 13.9. Besides, the PBM binding z-score in test [6] was determined as 11.2; in [7] it was 14; in [8] it was 14; in test [9] it was 8.09; in test [10], 8.84; in [19], 5.62. Moreover, the PBM binding z-score was found to be 4.09 in [20]; 7.33 in test [11]; 7.4 in [12]; 2.74 in [13]; 9.26 in test [14]; 4.38 in test [15]. Moreover, in [16], the PBM binding z-score came to 5.87.
